From PubChem
Shown are actives, neighbours in structure and some others; about 2.4% of the full set was active somewhere.
WRN helicase inh = blocks human WRN helicase. Potency, µM (highest dose often 114 µM), for inactives: top-dose activity change, negative = inhibition, actives largely listed as inhibitors. Q14191. 360,000 tested, 0.46% active. WRN helicase unwinding, fluorescent forked duplex, kinetic. AID 651768; also: % is scaled to controls: 0 for no effect and ±100 for the full control effect; nearly all actives have a fitted effect of over 55% in size
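Enzyme (20 nM final) and test compound sit together 15 min at room temperature before substrate addition. Substrate is a single-forked duplex oligonucleotide (100 nM) labelled with fluorophore and quencher, with 2 mM ATP; helicase unwinding raises red fluorescence, read kinetically.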
Pol eta inh-1 = blocks human DNA polymerase eta activity; Q9Y253; recombinant Pol eta, fluorescent DNA replication assay; Potency, µM (highest dose often 114 µM), for the others: at the top dose activity change, negative = inhibition, actives largely listed as inhibitors; 390,000 tested, 1.2% active; AID 588591; also: % is scaled to controls: 0 for no effect and ±100 for the full control effect
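Pol eta at 10 nM preincubated with compounds 15 min at room temperature; reaction started with fluorescent substrate (50 nM final) and read kinetically at 0 and 10 min.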
Pol beta inh = DNA polymerase beta (human) inhibition | P06746 | Pol beta primer extension/strand displacement, fluorescence kinetic | Potency, µM (series often up to 114 µM), without a hit: at the top dose activity change, negative = inhibition, actives largely listed as inhibitors | 340,000 tested, 1.3% active; also: % is scaled to controls: 0 for no effect and ±100 for the full control effect
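Values derive from four-parameter Hill fits of normalized kinetic data: reads at 0 and 10 min following addition of 50 nM substrate to 10 nM Pol beta preincubated 15 min with compound.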
Pol kappa inh-1 = blocks human DNA polymerase kappa activity; Q9UBT6; purified Pol kappa, fluorescent DNA synthesis assay, 10 min; Potency, µM (highest dose often 107 µM), inactives show at the top dose activity, negative = inhibition, usual class: inhibitors; 400,000 tested, 0.53% active; also: % is scaled to controls: 0 for no effect and ±100 for the full control effect
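50 nM final substrate added after 15 min RT preincubation of 10 nM Pol kappa with compound; fluorescence read at 0 and 10 min.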
Pol iota inh = blocks human DNA polymerase iota activity. Pol iota fluorescent replication assay, 10 min. Potency, µM (doses to about 115 µM), inactives show at the top dose activity, negative = inhibition, most hits filed as inhibitors. 390,000 tested, 1% active. AID 588590
Target sequence (Q9UNA4 whole entry, looked up): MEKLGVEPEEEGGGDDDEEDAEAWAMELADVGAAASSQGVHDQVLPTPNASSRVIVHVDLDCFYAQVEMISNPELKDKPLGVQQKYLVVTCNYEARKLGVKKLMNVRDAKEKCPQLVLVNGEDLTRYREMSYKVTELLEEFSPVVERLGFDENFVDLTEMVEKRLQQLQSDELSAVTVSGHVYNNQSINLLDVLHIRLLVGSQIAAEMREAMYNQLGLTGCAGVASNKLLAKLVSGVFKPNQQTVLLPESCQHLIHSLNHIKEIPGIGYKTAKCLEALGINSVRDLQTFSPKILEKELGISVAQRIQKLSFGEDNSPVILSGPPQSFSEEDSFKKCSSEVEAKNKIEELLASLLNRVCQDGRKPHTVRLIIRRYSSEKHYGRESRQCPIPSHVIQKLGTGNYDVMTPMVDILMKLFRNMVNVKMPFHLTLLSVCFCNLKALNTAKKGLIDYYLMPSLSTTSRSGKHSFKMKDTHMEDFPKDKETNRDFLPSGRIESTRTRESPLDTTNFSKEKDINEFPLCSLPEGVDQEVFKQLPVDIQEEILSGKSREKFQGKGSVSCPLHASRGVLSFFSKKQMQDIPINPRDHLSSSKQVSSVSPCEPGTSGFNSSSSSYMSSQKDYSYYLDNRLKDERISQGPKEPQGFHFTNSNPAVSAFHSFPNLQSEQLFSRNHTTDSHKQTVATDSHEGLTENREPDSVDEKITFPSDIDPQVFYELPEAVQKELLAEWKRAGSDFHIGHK
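Pol iota at 10 nM preincubated 15 min with compounds at room temperature; reaction started with fluorescent substrate, 50 nM final. Fluorescence read kinetically at 0 and 10 min; buffer-only wells as negative control.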
FEN1 inh-1 = human FEN1 inhibition; P39748; Recombinant FEN1 flap cleavage, fluorescence, 15 min; Potency, µM (highest dose often 114 µM), without a hit: top-dose activity change, negative = inhibition, actives largely listed as inhibitors; 390,000 tested, 0.35% active; also: % is scaled to controls: 0 for no effect and ±100 for the full control effect; nearly all actives have a fitted effect of over 65% in size
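Enzyme 10 nM, 15 min RT preincubation with compound; start with substrate 50 nM final; reads at 0 and 15 min; qHTS titration, four-parameter Hill fit.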
TbPGK inh = TbPGK inhibition, hit validation | shares compounds with Pol kappa inh-1 | TbPGK coupled GAPDH assay, Kinase-Glo luminescence | Potency, µM (top dose mostly 57.5 µM), for inactives: at the top dose activity change, negative = inhibition, actives largely listed as inhibitors | 500 tested, 79% active; also: % is scaled to controls: 0 for no effect and ±100 for the full control effect; nearly all actives have a fitted effect of over 65% in size
POLI cherry-pick = Inhibitors of human DNA polymerase iota, confirmation | shares compounds with Pol kappa inh-1 | Pol iota primer extension, TAMRA/BHQ fluorescence | Potency, µM, hits mostly inhibitors | 1,500 tested, 77% active | AID 720496
Pol kappa inh-2 = Pol kappa (human) inhibition, cherry-pick confirmation. purified Pol-kappa, fluorescent strand-displacement substrate. Potency, µM, actives largely listed as inhibitors. AID 720501. shares compounds with Pol eta inh-1. 920 tested, 76% active
Pol eta inh-2 = Pol eta (human) inhibition, cherry-pick confirmation; AID 720502; shares compounds with Pol eta inh-1; 2,600 tested, 64% active; Potency, µM, usual class: inhibitors; Pol eta primer extension, TAMRA/BHQ fluorescence, 10 min
FEN1 inh-2 = confirmation of human FEN1 inhibitors | shares compounds with FEN1 inh-1 | FEN1 flap cleavage, TAMRA/BHQ2 fluorogenic DNA substrate | Potency, µM, most hits filed as inhibitors | 880 tested, 79% active; also: nearly all actives have a fitted effect of over 60% in size
* marks the source's active call; other numbers are inactive results; ? = inconclusive; . = no result shown; [ ] = dose if it differs, or a comment. Calls follow the shape of the dose curve; as a rule, active = well fitted curve in the direction sought with a large enough effect; inconclusive = small, poorly fitted or top-dose-only effect, or another doubt; inactive = no such curve, though single readings can be large; an effect the other way counts as inactive or inconclusive. Potency is read from the fitted curve at half-maximal effect.

SMILES	WRN helicase inh	Pol eta inh-1	Pol beta inh	Pol kappa inh-1	Pol iota inh	FEN1 inh-1	POLI cherry-pick	Pol eta inh-2	FEN1 inh-2	others
O=c1c2oc3ccccc3c2n(Cc2ccccc2Cl)c(=O)n1Cc1ccc2c(c1)OCO2	.	-4%	-13%	-17%	18%	15%	.	.	.
COc1ccc(-c2nn(C)c3sc(C(=O)NCCN(C)C)cc23)cc1OC	?	?	32µM*	?	18µM*	18µM*	?	.	30*
N#Cc1c(-c2ccco2)cc(-c2ccccc2)[nH]c1=O	-26%[11.6 µM]	-17%	?	?	10µM*	-31%	42*	27*	76*	Pol kappa inh-2=12*
CN(C)CCCNC(=O)c1ccc(-c2cc(O)c3ncccc3c2)cc1	.	-10%	.	-14%	-9%	50µM*	47*	?	?
CCOc1cc(/C=C2\C(=N)N3N=C(S(C)(=O)=O)SC3=NC2=O)ccc1OCCOc1cccc(OC)c1	56µM*	28µM*	?	-21%	?	-25%	?	85*	.	Pol kappa inh-2=75*
O=C(N/N=C\c1ccncc1)c1ccc(Br)s1	-5%	-10%	-19%	8%	21%	-5%	.	.	.
COc1cccc(CN2Cc3cccc4c3[C@H](C=CC4)CC2=O)c1	.	.	.	-19%	-12%	-10%	.	.	.
COc1ccc(CCN2C(=O)c3[nH]nc(-c4ccccc4O)c3C2c2ccccc2)cc1 (stereo unspecified)	.	-4%	?	-17%	-3%	18%	.	.	.
COc1ccc2c3c(c(=O)oc2c1)C1O[C@](c2ccsc2)(Cc2ccccc21)O3	.	.	-23%[22.9 µM]	.	.	.	.	.	.
COc1ccc(-c2noc(C3CC(=O)N(c4ccc5c(c4)OCCO5)C3)n2)c(OC)c1 (stereo unspecified)	.	-7%	0%	9%	-9%	-7%	.	.	.
COc1cc2c(cc1OC)C(c1ccc(Cl)cc1)N(c1cccc(C#N)c1)C(=O)C2 (stereo unspecified)	.	-8%	-7%	11%	10%	8%	.	.	.
COc1cc(-c2oc3cc(O)cc(O)c3c(=O)c2O[C@@H]2O[C@H](CO)[C@@H](O)[C@H](O)[C@H]2O)cc(OC)c1O	.	.	.	-7%[60.1 µM]	.	.	.	.	.
O=c1c(-c2cc(F)cc(F)c2)nc2cncnc2n1Cc1ccccc1	.	.	.	-5%[60.1 µM]	.	.	.	.	.
COCc1cc(C)nc(OCC(=O)N/N=C/c2ccc(-c3cccc([N+](=O)[O-])c3)o2)c1C#N	.	.	4%	.	.	.	.	.	.
Cn1cnnc1SCC(=O)Nc1sc2c(c1C(N)=O)CCC2	13µM*	22µM*	14µM*	?	?	32µM*	67*	43*	?
Cc1ccc(C(=O)Nc2nnc(CC(=O)N/N=C/c3ccc(O)c(O)c3)s2)cc1	20µM*	3.5µM*	3.5µM*	?	?	11µM*	9.5*	17*	38*	TbPGK inh=4.1µM*
CC1(C)CC(N=c2cc(-c3ccccc3)oc3ccc(Cl)cc23)CC(C)(C)N1	-31%	?	4µM*	?	?	28µM*	19*	.	19*
CCN(C(=O)COC(=O)Cc1coc2cc(C)ccc12)c1c(N)n(Cc2ccccc2)c(=O)[nH]c1=O	-30%	0%	.	-27%	?	-1%	.	.	.
O=C(NN1C(=O)CSC1=S)C(=O)NN1C(=O)CSC1=S	22µM*	28µM*	1.8µM*	?	?	?	34*	21*	.
COc1ccc(/C=C2\C(=O)NC(=S)N2C(=O)c2ccc(C)cc2)cc1	56µM*	16µM*	20µM*	?	18µM*	?	?	?	76*
O=C(NCc1ccco1)c1cccc2c1C(=O)c1ccc(/C=C/c3ccccc3)cc1S2(=O)=O	-14%[11.6 µM]	14µM*	.	?	25µM*	?	42*	38*	.	Pol kappa inh-2=19*
Cc1ccc(-n2cccc2/C=C2\C(=N)N3N=C(c4ccco4)SC3=NC2=O)cc1	?	14µM*	10µM*	?	20µM*	22µM*	?	76*	43*
C=Cc1c(C)c2cc3[nH]c(cc4nc(cc5nc(cc1[nH]2)C(C)=C5CCC(=O)O)C(CCC(=O)O)=C4C)c(C)c3C=C	35µM*	4.5µM*	1.4µM*	9.5µM*	10µM*	35µM*	3*	2.7*	34*	TbPGK inh=0.23µM*
CCOC(=O)c1ccc(CN(Cc2ccccc2C)S(=O)(=O)c2ccc(F)c(C)c2)cc1	.	-14%	35%	-10%[60.1 µM]	-2%	-15%	.	.	.
Cc1cccc(NC(=O)CN2C(=O)N/C(=C\c3ccc(-c4cccc(C(=O)O)c4)o3)C2=O)c1	?	?	?	?	?	?	67*	27*	76*
CC(C)N1CCc2c(sc(NC(=O)C3CC3)c2-c2nc3ccccc3s2)C1	.	.	.	.	.	.	42*	.	15*
COC(=O)C1(Cc2ccc(O)cc2)OC(=O)C(O)=C1c1ccc(O)cc1 (stereo unspecified)	?	11µM*	20µM*	?	13µM*	?	42*	27*	.
COc1cccc(CNC(=O)c2oc3ccc4c(c3c2C)C(=O)CC(C)(C)O4)c1OC	.	.	30%	9%	13%	-20%	.	.	.
O=[N+]([O-])c1ccccc1-c1ccc(/C=N/n2cnnc2)o1	9%	5%	8%	-4%	-5%[58.9 µM]	-15%	.	.	.
CCNc1ncc2nc(-c3cc(F)cc(F)c3)c(=O)n(C)c2n1	.	.	.	-3%[60.1 µM]	.	.	.	.	.
